Data taken from PubChem BioAssay AID2551 (National Center for Advancing Translational Sciences (NCATS), 2010).
In all, about 310,000 compounds went through this assay and about 17,000 (5.5%) were called active. Roughly 11% stayed inconclusive and do not appear here. The sample holds actives, similar compounds and a random draw of the others, so the mix is not that of the screen. Values without a mark were called inactive. Calls come from the whole dose curve; as a rule, active = well fitted inhibition curve with a large enough effect; inconclusive = small, poorly fitted or top-dose-only effect, or effect the other way; inactive = no such curve, though single readings can be large or run the other way.

Target: Nuclear receptor ROR-gamma (Mus musculus) (UniProt P51450)
Assay: qHTS for inhibitors of ROR gamma transcriptional activity; note: nearly all actives have a fitted effect of over 60% in size
Details: Drosophila S2 Gal4-RORgamma UAS-luciferase reporter, 20 h; series mostly up to 53.6 µM; activity change, negative = inhibition: at the top concentration
Outline: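 Stable Schneider cell line, Gal4 DNA-binding domain fused to ROR gamma, UAS-luciferase. Cmpd 1 hr RT → CuSO4 700 uM final → 20 hr RT → luciferase reagent 10 min → luminescence.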
% is set by controls: 0 for no effect and ±100 for the full control effect; potency is the fitted concentration of half-maximal effect.

Nuclear receptor ROR-gamma (Mus musculus), sequence (P51450 whole entry, looked up): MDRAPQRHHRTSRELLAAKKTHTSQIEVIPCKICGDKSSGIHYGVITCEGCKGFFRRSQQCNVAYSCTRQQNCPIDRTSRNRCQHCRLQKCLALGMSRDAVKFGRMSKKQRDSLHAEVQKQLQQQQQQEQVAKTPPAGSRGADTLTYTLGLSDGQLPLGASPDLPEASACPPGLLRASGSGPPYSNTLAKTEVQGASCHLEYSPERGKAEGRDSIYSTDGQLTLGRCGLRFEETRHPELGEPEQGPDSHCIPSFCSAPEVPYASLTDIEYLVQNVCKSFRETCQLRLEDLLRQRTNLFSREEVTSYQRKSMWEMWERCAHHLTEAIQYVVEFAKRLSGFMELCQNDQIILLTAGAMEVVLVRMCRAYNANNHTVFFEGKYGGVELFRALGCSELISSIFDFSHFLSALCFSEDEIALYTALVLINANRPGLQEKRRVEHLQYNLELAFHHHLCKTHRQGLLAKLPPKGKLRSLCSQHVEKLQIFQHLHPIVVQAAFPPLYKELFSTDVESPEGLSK

| Structure (SMILES) | activity change, negative = inhibition | Potency |
| --- | --- | --- |
| CN(CC1CCCO1)S(=O)(=O)c1ccc(C(=O)Nc2ccc([N+](=O)[O-])cc2)cc1 (stereo not given) | 13.7% |  |
| CC(=O)NN1C(=O)c2ccccc2NC1c1ccccc1 (stereo not given) | 1.65% |  |
| COc1ccccc1NC(=O)c1ccc(C)s1 | -2.68% |  |
| NS(=O)(=O)c1ccc(CNC(=O)c2cccc(Oc3ccccc3)c2)cc1 | -1.73% |  |
| COc1ccc(/C=N/NC(=O)c2ccc3c(c2)OCCO3)c(OC)c1 | 13.5% |  |
| COc1cc2[nH]c(=S)n(Cc3ccc(F)cc3)c(=O)c2cc1OC |  | 1.78 µM (active) |
| CC1(C)Cc2c(sc(NC(=O)C(=O)NCC3CCCO3)c2C(=O)O)CO1 (stereo not given) | -26% |  |
| COc1ccc(-c2cc(=O)c3c(O)cc(O[C@@H]4O[C@H](CO[C@@H]5O[C@@H](C)[C@H](O)[C@@H](O)[C@H]5O)[C@@H](O)[C@H](O)[C@H]4O)cc3o2)cc1O | 1.9% |  |
| COc1ccc(-c2cc(C(F)(F)F)nc(S(C)(=O)=O)n2)cc1OC |  | 1.78 µM (active) |
| CCOc1ccc(OCC(=O)Nc2c3c(nn2C(C)(C)C)CS(=O)(=O)C3)cc1 | -13.8% |  |
| CCc1ccc(C(=O)NC(=S)Nc2ccccc2N2CCOCC2)cc1 |  | 3.55 µM (active) |
| COc1ccc(S(=O)(=O)Nc2ccccc2C(=O)N2CCCC2)cc1C | 17.8% |  |
| CC(C)(C)n1nnnc1C(c1ccc(Cl)cc1)N1CCSCC1 (stereo not given) | -6.3% |  |
| CCOC(=O)c1c(C)[nH]c(C)c1S(=O)(=O)N(C)CC(=O)Nc1ccccc1C | 6.38% |  |
| COc1ccc(NC(=S)SC)cc1OC |  | 20 µM (active) |
| C=CCn1c(SCC(=O)NC)nnc1C12CC3CC(CC(C3)C1)C2 | -9.51% |  |
| CCc1nc2cccnc2n1-c1ccc(C(=O)O)cc1 | 14.3% |  |
| Cc1ccc(NC2CCCN(C(=O)CCc3cn[nH]c3)C2)cc1C (stereo not given) | 14.3% |  |
| Cc1ccc(CNC(=O)Cc2cn(C)c3ccccc23)cc1 | 24.8% |  |
| CCc1cccc(C)c1NC(=S)N(CCCN1CCN(C)CC1)Cc1cccs1 | -5.96% |  |
| O=C(O)c1ccc(Cn2c(=S)[nH]c3cc(Cl)ccc3c2=O)cc1 | -1.95% |  |
| Cc1ccc2nc3c(cc(C(=O)NCCc4ccccc4)c(=N)n3CC3CCCO3)c(=O)n2c1 (stereo not given) | 20.8% |  |
| COCCOC1CCN(C(=O)c2ccc(OC)c(OC3CCN(C(C)C)CC3)c2)CC1 | -3.76% |  |
| Cc1ccc(OCc2n[nH]c(=S)n2-c2ccc(C)cc2)cc1 | -0.176% |  |
| COc1ccc(C(=O)N/N=C(\C)CC(=O)Nc2ccc(Cl)cn2)cc1 |  | 5.01 µM (active) |
| O=C1c2cccc3cc(Br)cc(c23)C(=O)N1Nc1ccccc1 | -19.1% |  |
| COc1cccc(NC(=O)C2CCCN(c3ncnc4c3nc3n4CCCCC3)C2)c1 (stereo not given) | 2.68% |  |
| O=C(NCc1ccccc1)C(c1cccnc1)N(C(=O)c1csnn1)c1ccc(F)cc1 (stereo not given) | 22.6% |  |

| Structure (SMILES) | activity change, negative = inhibition | Potency |
| --- | --- | --- |
| C=CCn1c(-c2ccccc2OCC)n[nH]c1=S |  | 10 µM (active) |
| CC(C)n1c(O)c(N=Nc2ccccn2)c2ccccc21 |  | 8.91 µM (active) |
| CCc1ccccc1NC(=S)N(CCN1CCCCCC1)Cc1ccco1 |  | 17.8 µM (active) |
| Cc1cc(Cl)ccc1NC(=S)NCCCN1CCCC1=O | -42.8% |  |
| Cc1snc(SCc2c(F)cccc2Cl)c1C#N | 15.7% |  |
| CCC(C)(C)n1nnnc1C(c1ccc(OC)c(OC)c1)N1CCN(C(=O)c2ccco2)CC1 (stereo not given) | -1.65% |  |
| O=C(NC(=S)N1CCN(Cc2ccccc2)CC1)c1ccccc1 |  | 1 µM (active) |
| CCc1cccc(NC(=O)CCCN2C(=O)C(c3ccccc3)Oc3cccnc32)c1 (stereo not given) | 18% |  |
| Cc1ccn(CC(=O)N2N=C(C(F)F)CC2(O)C(F)F)n1 (stereo not given) | -2.3% |  |
| CCN(CC)c1ccc(/C=N/NC(=O)c2cnccn2)c(O)c1 |  | 1.58 µM (active) |
| CCOc1ccc(CN2CCN(CCCc3ccccc3)C(CCO)C2)cc1 (stereo not given) | 2.1% |  |
| COc1cccc(-c2nc3n(n2)C(c2ccccc2Cl)C(C(N)=O)=C(C)N3)c1 (stereo not given) | 10.2% |  |
| Cc1nc2ccc(S(=O)(=O)N(C)CC(=O)NC(C)c3ccccc3)cc2s1 (stereo not given) | 6.35% |  |
| O=C(COC(=O)Cc1ccc(F)cc1)Nc1cc(S(=O)(=O)N2CCOCC2)ccc1N1CCCC1 | 33.6% |  |
| COc1cc(/C=C(\C#N)c2nc3ccccc3[nH]2)ccc1O | 15.4% |  |
| Cc1c(C(C)(C)O)[nH]c2ccc(C#N)cc12 | 14.1% |  |
| Clc1ccc(-c2cc(-c3ccccn3)on2)c(Cl)c1 |  | 3.98 µM (active) |
| CCCc1[nH]nc2c1C(c1ccc(Br)s1)C(C#N)=C(N)O2 (stereo not given) |  | 12.6 µM (active) |
| COc1cccc(Cn2c(=O)c(C)nc3cnc(Oc4ccccc4)nc32)c1 | 22.4% |  |
| COc1ccc(C(=O)N2CCCN(C)CC2)c(OC)c1 | 21.7% |  |
| CC(C)CC(=O)NC(=S)NNC(=O)c1cccc([N+](=O)[O-])c1 |  | 12.6 µM (active) |
| O=C(N/N=C/c1ccc(O)c2ccccc12)c1cccnc1 | -14% |  |
| CCN(CC)S(=O)(=O)c1ccc(N2CCN(C)CC2)c(NC(=O)Nc2ccccc2F)c1 | -26.7% |  |
| Cc1ccc(Cl)c(OCC(=O)N2CCc3ccccc3C2)c1 | 3.92% [at 1.91 µM] |  |
| CCOC(=O)NNC(=O)c1ccc(Cl)cc1 | 22.9% |  |
| O=C(Cc1ccc(Br)cc1)NCCN1CCOCC1 | 0.0908% |  |
| CCCCc1nc(SCC(=O)Nc2nnc(C(C)C)s2)n[nH]1 | -7.48% |  |
